Consider 66 compounds from PubChem BioAssay AID1745849 (National Center for Advancing Translational Sciences (NCATS), 2022).

Out of some 2,100 compounds screened, about 320 (15%) were called active. About 52% were inconclusive and are not listed. Calls follow the shape of the dose curve; as a rule, active = well fitted cell-killing curve with a large enough effect; inconclusive = small, poorly fitted or top-dose-only effect, or effect the other way; inactive = flat fitted curve, though single readings scatter. This is one part of the list. Entries that show only a call come without a potency.
Potency is read from the fitted curve at half-maximal effect.

The nature of the assay: Viability Counterscreen for CMV-Luciferase Assay of Inhibitors of ATXN expression. Also: nearly all actives have a fitted effect of over 55% in size. As to conditions: HEK-293 CMV-luciferase cells viability, protease fluorescence, 24 h. A digest of the protocol:
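In the same wells, a multiplexed format measured viability and then the CMV-luciferase signal in HEK-293 cells following 24 hr compound exposure at several concentrations. The viability substrate was Gly-Phe-AFC at 25 uM final.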
Background: Counterscreens check selectivity or assay interference.
With `CN(C)CCNc1ncnc2c1ncn2[C@H]1CN(Cc2ccc(-c3ccccc3)cc2)C[C@@H](CO)O1`, the Potency entry is “inactive”.
Under `OC1(c2ccc(Br)cc2)CCNCC1` stands “inactive”.
Consider `O=C(N/N=C/c1cc(Br)cc(Br)c1O)c1cccc(N2CCCC2=O)c1`, for which the Potency entry was “inactive”.
Take `COc1ccc(CC2C(=O)NC(C)C(=O)N(C)C3Cc4ccc(cc4)Oc4cc(ccc4O)CC(C(=O)NC(C)C(=O)NC(C)C(=O)N2C)N(C)C3=O)cc1` (stereo unspecified): the Potency is 0.316 µM (active).
On to `CCCn1ncc(CN2CCC(C(=O)Nc3cccc(-c4cccc(F)c4)c3)CC2)c1C`, for which the Potency entry is “inactive”.
For the compound `C/C(=N\NC(=O)c1cccc2ccccc12)c1ccccn1`, the Potency was 1.41 µM (active).
Under `CCCCCC(=O)N/N=C(\C)c1ccccn1` stands “inactive”; under `COc1ccc(CNc2ncnc3c2[nH]c2ccccc23)cc1`, 14.1 µM (active).
`Oc1ccc(C[C@@H]2CNCCN2CCc2cc(C(F)(F)F)cc(C(F)(F)F)c2)cc1`: the Potency result is “inactive”.
Under `Cc1ccc(C(=O)N(C)CC(=O)Nc2ccc(Cl)c(C(F)(F)F)c2)cc1S(=O)(=O)N1CCCCC1` stands 20 µM (active); under `CS(=O)(=O)Nc1ccccc1C(=O)Nc1cc(Cl)cc(Cl)c1`, “inactive”; under `CCOC(=O)c1sc2nc(CSc3ccccc3)nc(NCCN(C)C)c2c1C`, “inactive”.
In the case of `O=C(NC(c1ccccc1)c1c(O)ccc2ccccc12)c1ccccc1Cl` (stereo unspecified) it was “inactive”.
Regarding `CCOC(=O)c1c(NC(=O)CSc2nnnn2-c2ccccc2)sc2c1CC(C)(C)NC2(C)C`, the Potency entry is “inactive”.
Regarding `Cc1ccc(C)c(CN2CCC(CNC(=O)Nc3ccc(C)c(C)c3)CC2)c1`, the Potency entry is “inactive”.
As for `Cc1cc(C)c(C(=O)/C=C/c2ccc(C(C)C)cc2)c(=O)[nH]1`, the Potency is 17.8 µM (active).
As for `OC(c1cc(-c2cccc(Cl)c2)nc2ccccc12)C1CCCCN1` (stereo unspecified), the Potency is 17.8 µM (active).
In the case of `Cc1ccccc1C(=O)/C(C#N)=N/Nc1c(C)n(C)n(-c2ccccc2)c1=O` it was 10 µM (active); in that of `COc1cc(-c2nnc(SCC(=O)N(Cc3ccccc3)C(C)(C)C)o2)cc(OC)c1OC`, “inactive”.
With `CCOc1ccc(-c2c[n+]3c(n2-c2ccccc2)CCCCC3)cc1`, the Potency result is “inactive”.
Under `CC1CCN(C(=O)c2cc3nc(-c4ccccc4)cc(-c4ccccc4)n3n2)CC1` stands “inactive”.
Take `COc1cc(/C=C2\COC/C(=C\c3cc(OC)c(OC)c(OC)c3)C2=O)cc(OC)c1OC`: the Potency was 1.58 µM (active).
On to `Cc1ccc(/C=C2\SC(=S)N(CCCC(=O)Nc3cc(C)on3)C2=O)cc1`, for which the Potency result was “inactive”.
Take `COc1ccc(NC(=O)N2CCN(c3nc(-c4cccc(OC)c4)cs3)CC2)cc1`: the Potency result was “inactive”.
Under `CC[C@]12c3[nH]c4ccc(Cl)cc4c3CCN1C(=O)[C@@H](CC(=O)NCC13CC4CC(CC(C4)C1)C3)C[C@@H]2C(=O)N1CCN(C(=O)C2CC2)CC1` stands 22.4 µM (active); under `CN(C)CCNC(=O)c1cccc(-c2cnc3c(NC=O)cc(-c4cccs4)cn23)c1`, “inactive”; under `O=C(N/N=C/c1ccc(O)cc1O)/C(=C/c1ccccc1)CCO`, “inactive”.
As for `Cc1nc(-c2c(C(F)(F)F)noc2-c2ccc(O)cc2O)cs1`, the Potency entry is “inactive”.
With `Cc1ccc(NC(=O)CN2C(=O)c3ccccc3S2(=O)=O)cc1C`, the Potency entry is “inactive”.
Under `COc1cc2ccnc(Cc3cccc(OC)c3OC)c2cc1OC` stands “inactive”; under `c1ccc2c(c1)c1c(c3ccccc32)CN2CCCC2C1` (stereo unspecified), “inactive”.
In the case of `O=C(NNC(=O)C(c1ccccc1)c1ccccc1)c1ccccn1` it was 10 µM (active); in that of `Cc1ccc(C)c(N2CCN(C(=O)CCCCCn3c(=S)[nH]c4ccc(N5CCOCC5)cc4c3=O)CC2)c1`, “inactive”.
On to `Cc1cc(C)c(C(O)c2ncc(-c3cccc4ccccc34)[nH]2)c(C)c1` (stereo unspecified), for which the Potency result was “inactive”.
Regarding `CN(C)c1cc[n+](CC(=O)c2ccc(-c3ccccc3)cc2)cc1`, the Potency entry is “inactive”.
Consider `CS(=O)(=O)N(CC(O)CON=C1c2ccccc2-c2ccccc21)c1ccc(F)cc1` (stereo unspecified), for which the Potency result was “inactive”.
For the compound `O=C(c1ccco1)N1CCN(c2ncnc3scc(-c4cccs4)c23)CC1`, the Potency result is “inactive”.
Take `NS(=O)(=O)c1ccc(N2N=C(c3ccccc3)CC2c2ccc(F)cc2)cc1` (stereo unspecified): the Potency entry is “inactive”.
With `CC(C)(C)c1ccc(C(=O)N2CCCCCC2=O)cc1`, the Potency result was “inactive”.
Regarding `O=C(NC(=S)N1CCN(c2ccc(F)cc2)CC1)c1cccs1`, the Potency result was “inactive”.
Consider `CCn1c(CCC(=O)Nc2nc3c(s2)CCCC3)nc2cc(S(=O)(=O)N(C)C)ccc21`, for which the Potency result was “inactive”.
With `Cn1ncc2c(Nc3cccc(Cl)c3)nc(Nc3cccc(Cl)c3)nc21`, the Potency result is “inactive”.
As to `CCCc1cc(C(=O)Nc2ccc(C(=O)c3ccc(C)cc3)cc2)n(C)n1`, the Potency entry was “inactive”.
`CN(C)CCNc1cccc2sc3ccc(O)cc3c(=O)c12`: the Potency was 12.6 µM (active).
As to `CC(C)C[C@H](N)c1cn([C@@H](CCCCN)C(=O)N2CCNCC2)nn1`, the Potency result is “inactive”.
For `COc1cccc(-c2cc3nc(-c4ccccc4)cc(N4CCN(C(=O)c5ccoc5)CC4)n3n2)c1`, the Potency entry was “inactive”.
In the case of `Cc1cc(C)c(CSc2ncc(-c3ccc([N+](=O)[O-])cc3)[nH]2)c(C)c1`, the Potency entry was “inactive”.
`O=C(N/N=C/c1ccccc1O)C1CCCC1`: the Potency entry is “inactive”.
Consider `COc1ccc(CNC(=O)c2ccc(-c3cccnc3)c3ccoc23)cc1OC`, for which the Potency result is “inactive”.
For the compound `O=c1[nH]c(CN2CCN(c3ncccn3)CC2)nc2c(Br)cc(Br)cc12`, the Potency result was “inactive”.
Turning to `CCCCn1c(SCC(=O)Nc2cc(C(F)(F)F)cc(C(F)(F)F)c2)nnc1C(CC)N(C)C` (stereo unspecified), the Potency result was “inactive”.
In the case of `Cc1cc(N2CCN(Cc3nc(-c4ccc(Cl)cc4)oc3C)CC2)cc(C)n1`, the Potency result is “inactive”.
In the case of `CC[n+]1c(C=C2C=C(C)OC(C)=C2)sc2ccccc21`, the Potency is 14.1 µM (active).
As for `Oc1ccc(Cl)cc1Sc1cc(Cl)ccc1O`, the Potency was 20 µM (active).
Under `Cc1nc2ccccc2n1-c1nc(-c2ccco2)cc(C(F)(F)F)n1` stands 10 µM (active); under `C/C(=N\NC(=O)c1cc(C2CC2)nc2ccccc12)c1ccc(O)cc1O`, “inactive”; under `Cc1ccc2nc(NC(=O)CSCC(=O)OCC(=O)c3ccc(Br)cc3)sc2c1`, “inactive”.
In the case of `COc1ccc(/C=C/C(=O)Nc2cccc(F)c2)cc1S(=O)(=O)N1CCOCC1` it was “inactive”.
Under `CCCCNC(=O)C1(C)CCCCN1Cc1ccccc1-c1ccccc1` (stereo unspecified) stands “inactive”.
Regarding `CC(=O)c1ccc(NC(=O)COC(=O)c2c3c(nc4ccccc24)/C(=C\c2cccs2)CCC3)cc1`, the Potency result was “inactive”.
For `Cc1cc(Cl)c(C(=O)Nc2cccc(C(F)(F)F)c2)c(C)n1`, the Potency result was “inactive”.
As for `COc1ccccc1-n1c(-c2ccccc2)c[n+]2c1CCc1ccccc1-2`, the Potency is 10 µM (active).
`CC(C)(O)C#Cc1ccc([C@@H]2C[C@H]3CN(c4ccccc4)C(=O)[C@]34CCCN24)s1`: the Potency is 11.2 µM (active).
Take `CCOc1ccc(C(=O)Nc2ccc(Cc3ccncc3)cc2)cc1Br`: the Potency entry was “inactive”.
For `Cc1ccc(CN2CC(C(=O)Nc3ncc(C)s3)CC2=O)cc1` (stereo unspecified), the Potency result is “inactive”.
For the compound `O=C(O)COc1ccc2oc3ccccc3c2c1`, the Potency result is “inactive”.
